Compounds without any hit were thinned out: in the full panel of roughly 83,000, 20% have a hit.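 Cell lines were cultured in 96-well plates, exposed to a single compound concentration, and assessed for percent growth 48 hours later.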 Calls of active or inactive are those of the source. The calls were made as follows: active = growth percent below 10; inactive = the rest.
Key:
Test in all cases: NCI-60 one-dose screen, 48 h (100 = growth as untreated, 0 = no growth, -100 = all killed)
Details in all cases: 10 µM unless noted
HCT-15 colon = tested on: HCT-15 colon
HT29 colon = tested on: HT29 colon
SNB-75 CNS = tested on: SNB-75 CNS
SNB-19 CNS = tested on: SNB-19 CNS
U251 CNS = tested on: U251 CNS
PC-3 prostate = tested on: PC-3 prostate
SK-MEL-5 melanoma = tested on: SK-MEL-5 melanoma
UACC-62 melanoma = tested on: UACC-62 melanoma
SK-MEL-28 melanoma = tested on: SK-MEL-28 melanoma
SK-MEL-2 melanoma = tested on: SK-MEL-2 melanoma
EKVX NSCLC = tested on: EKVX NSCLC
SN12C renal = tested on: SN12C renal
UO-31 renal = tested on: UO-31 renal
ACHN renal = tested on: ACHN renal
CAKI-1 renal = tested on: CAKI-1 renal
A498 renal = tested on: A498 renal
CCRF-CEM leukemia = tested on: CCRF-CEM leukemia
MOLT-4 leukemia = tested on: MOLT-4 leukemia
TK-10 renal = tested on: TK-10 renal

Measured: growth

CC1(C)C(=O)CC[C@]2(C)[C@H]3C(=O)C=C4[C@@H]5C[C@@](C)(C(=O)NCCNCCN)CC[C@]5(C)CC[C@@]4(C)[C@]3(C)CC[C@@H]12
active: SNB-75 CNS -29.7%
inactive: HCT-15 colon 99.4% | HT29 colon 98% | SNB-19 CNS 98.4% | U251 CNS 88.3% | PC-3 prostate 90.4% | SK-MEL-5 melanoma 96.8% | UACC-62 melanoma 98.1% | SK-MEL-28 melanoma 104% | SK-MEL-2 melanoma 121% | EKVX NSCLC 105% | SN12C renal 86% | UO-31 renal 76.8% | ACHN renal 104% | CAKI-1 renal 92.5% | A498 renal 101% | CCRF-CEM leukemia 75.9% | MOLT-4 leukemia 82.5%

N#C/C(=C\c1ccc(-c2ccc(Br)cc2)o1)c1nc(-c2cccs2)cs1
inactive: HCT-15 colon 98.8% | HT29 colon 105% | SNB-75 CNS 97% | SNB-19 CNS 95.1% | U251 CNS 99.3% | PC-3 prostate 95.9% | SK-MEL-5 melanoma 99.6% | UACC-62 melanoma 86.2% | SK-MEL-28 melanoma 99.1% | SK-MEL-2 melanoma 109% | EKVX NSCLC 79.6% | SN12C renal 94.5% | TK-10 renal 185% | ACHN renal 105% | CAKI-1 renal 100% | CCRF-CEM leukemia 94.1% | MOLT-4 leukemia 97%

Cn1cc(-c2nc(-c3c[nH]c4ncccc34)cs2)c2cc(Cl)ccc21
inactive: HCT-15 colon 31.2% | HT29 colon 38.5% | SNB-75 CNS 63.6% | SNB-19 CNS 74.4% | U251 CNS 40% | PC-3 prostate 42.4% | SK-MEL-5 melanoma 83.3% | UACC-62 melanoma 64.3% | SK-MEL-28 melanoma 80.1% | SK-MEL-2 melanoma 60.4% | EKVX NSCLC 41.8% | SN12C renal 54% | ACHN renal 30% | CAKI-1 renal 36.5% | A498 renal 74.7% | CCRF-CEM leukemia 33.8% | MOLT-4 leukemia 37.9%

COc1ccc(OCC(CO)N2CCN(c3ccccc3)CC2)cc1 (configuration not stated)
inactive: HCT-15 colon 102% | HT29 colon 98.2% | SNB-75 CNS 97.4% | SNB-19 CNS 96.6% | U251 CNS 97.3% | PC-3 prostate 84.6% | SK-MEL-5 melanoma 104% | UACC-62 melanoma 97.2% | SK-MEL-28 melanoma 103% | SK-MEL-2 melanoma 106% | EKVX NSCLC 108% | SN12C renal 97.2% | TK-10 renal 109% | ACHN renal 104% | CAKI-1 renal 90.6% | A498 renal 108% | CCRF-CEM leukemia 112% | MOLT-4 leukemia 116%

CCN1CCN(C(=O)[C@]23CC[C@@H](C)[C@H](C)[C@H]2C2=CC[C@@H]4[C@@]5(C)C/C(=C/c6cccc(OC)c6OC)C(=O)C(C)(C)[C@@H]5CC[C@@]4(C)[C@]2(C)CC3)CC1
inactive: HCT-15 colon 19.2% | HT29 colon 21.5% | SNB-75 CNS 35.6% | SNB-19 CNS 53.1% | U251 CNS 38.4% | PC-3 prostate 18.8% | SK-MEL-5 melanoma 46.2% | UACC-62 melanoma 57.4% | SK-MEL-28 melanoma 58.7% | SK-MEL-2 melanoma 84.6% | EKVX NSCLC 27.7% | UO-31 renal 30.3% | TK-10 renal 95.9% | ACHN renal 41.9% | CAKI-1 renal 31.4% | A498 renal 77.7% | CCRF-CEM leukemia 30.2% | MOLT-4 leukemia 10.1%

CCSc1sc(-c2ccc(C)cc2)nc1[P+](c1ccccc1)(c1ccccc1)c1ccccc1
inactive: SK-MEL-28 melanoma 15.2%
active: HCT-15 colon 1.86% | HT29 colon 2.52% | SNB-75 CNS -8.6% | SNB-19 CNS 8.14% | U251 CNS 9.48% | PC-3 prostate -11.5% | SK-MEL-5 melanoma -98.7% | UACC-62 melanoma -42.5% | SK-MEL-2 melanoma -56.9% | EKVX NSCLC 6.99% | SN12C renal 2.07% | UO-31 renal -33% | ACHN renal -44.8% | CAKI-1 renal -9.03% | A498 renal -46.1% | CCRF-CEM leukemia 8.77% | MOLT-4 leukemia -48.8%

COc1ccc(C2CC(=O)c3c(nc4ccc(Cl)cc4c3N)C2)cc1 (configuration not stated)
inactive: HCT-15 colon 92.5% | HT29 colon 101% | SNB-75 CNS 95.7% | SNB-19 CNS 103% | U251 CNS 106% | PC-3 prostate 101% | SK-MEL-5 melanoma 98.3% | UACC-62 melanoma 99.5% | SK-MEL-28 melanoma 98.4% | SK-MEL-2 melanoma 118% | EKVX NSCLC 97.6% | SN12C renal 101% | UO-31 renal 92.2% | ACHN renal 105% | CAKI-1 renal 88.5% | A498 renal 100% | CCRF-CEM leukemia 91.6% | MOLT-4 leukemia 95.1%

N#CC1=C(N)Oc2ccc3ccccc3c2C1c1ccccc1 (configuration not stated)
inactive: HCT-15 colon 19.5% | HT29 colon 17.7% | SNB-19 CNS 29.5% | U251 CNS 32.5% | PC-3 prostate 40.6% | SK-MEL-5 melanoma 25.7% | UACC-62 melanoma 18.6% | SK-MEL-28 melanoma 54.6% | SK-MEL-2 melanoma 49.7% | EKVX NSCLC 39% | SN12C renal 42.2% | UO-31 renal 44.9% | ACHN renal 37.3% | CAKI-1 renal 23.3% | A498 renal 21.5% | CCRF-CEM leukemia 20.7% | MOLT-4 leukemia 32.6%
active: SNB-75 CNS -16.3%
